Hits are enriched below; roughly 1.8% of the tested compounds scored in any of these assays.
MIN6 prolif-1: inducers of MIN6 beta-cell proliferation, primary screen, ATP luminescence, uHTS; MIN6 cells proliferation, ATPlite luminescence, 48 h; cells starved in 0.2% serum; 100% = growth in 10% serum; proliferation, % at 10 µM; 330,000 compounds, 0.29% hits; AID 2380, 2010;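 active = compounds whose signal lies at least 3.5 SD above the mean of all wells on their plate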;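 note: 0% = DMSO-treated cells in low-serum medium and 100% = 10% serum control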
NRP1-CendR mod: modulators of CendR peptide binding to NRP-1, primary screen, biochemical, fluorescence polarization, uHTS; 360,000 compounds, 0.85% hits; Neuropilin-1 (Homo sapiens), O14786; FAM-RPARPAR peptide binding to NRP-1; inhibition, % at 25 µM;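 active = inhibition or corrected inhibition above about 18%, plus a signal ratio from 0.5 to 1.5, limit read from the data, passing the limit was not always enough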
A3A deaminase: APOBEC3A ssDNA deaminase inhibitors, primary screen, selectivity assay for APOBEC3G inhibitor project, biochemical, FAM/TAMRA oligo cleavage fluorescence. DNA dC->dU-editing enzyme APOBEC-3A (Homo sapiens), P31941. 330,000 compounds, 0.41% hits. recombinant A3A, FAM/TAMRA ssDNA deamination fluorescence. inhibition, % at 20 µM;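 active = at least 40% inhibition at 20 µM here, with at most 30% in a related deaminase screen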;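 note: plate controls were A3A with DMSO for no effect and wells lacking A3A enzyme for full effect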
APOBEC3G inh: APOBEC3G DNA deaminase inhibitors, primary screen, biochemical, fluorescence, single-stranded DNA substrate, uHTS. recombinant A3G, ssDNA deamination FAM/TAMRA fluorescence. inhibition, % at 20 µM. 330,000 compounds, 0.28% hits. AID 493012, 2011;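 active = inhibition of at least 40% at 20 µM, with no more than 30% in the related APOBEC3A deaminase screen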;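 note: plate controls were DMSO wells with A3G for no effect and wells lacking A3G enzyme for full effect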
VLA-4 inh: inhibition in human VLA-4 binding assay, primary screen, VLA-4 allosteric modulator project, MLPCN library, flow cytometry, VLA-4 expressing cells. Integrin alpha-4 (Homo sapiens), P13612. ligand binding flow cytometry. inhibition, % (about 7 µM as worked out from the volumes in the protocol). 330,000 compounds, 0.2% hits; in the data active = inhibition above about 50%
MIN6 prolif-2: inducers of beta-cell proliferation in MIN6, confirmation, MIN6 cells, mouse. shares compounds with MIN6 prolif-1. ATPlite luminescence, 48 h; cells kept in 0.2% serum; scaled between 0.2% and 10% serum. proliferation increase, % at 50 µM. 920 tested, under 10 active;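 active = proliferation increase above 40% at any of the four tested concentrations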
* hit, by the source's call; x = no result given.

SMILES | MIN6 prolif-1 | NRP1-CendR mod | A3A deaminase | APOBEC3G inh | VLA-4 inh | MIN6 prolif-2
Cc1ccccc1Cn1c(C)nc2ccc([N+](=O)[O-])cc2c1=O | -5 | -7 | 8 | 14 | 2 | x
N#CCc1ccc(Oc2ncccn2)cc1 | 8.4* | 8 | -4 | -10 | 30 | 0
C=CCNC(=O)c1onc(CSc2ccccc2CC)c1C(=O)O | 12* | -4 | -2 | -11 | 0 | -1
Cc1ccc(C)c(NC(=O)COC(=O)c2cc3ccccc3oc2=O)c1 | -1 | 5 | 2 | 1 | 8 | x
NS(=O)(=O)c1ccc(CNC(=O)c2cc(=O)[nH]c3ccccc23)cc1 | 6.5* | -9 | 3 | -6 | -3 | 0
CC(C)c1nc2oc3c(NCc4ccccn4)ncnc3c2c2c1COC(C)(C)C2 | 7.4* | -13 | -2 | -7 | 9 | 0
COCCN(Cc1cc2ccc(C)cc2[nH]c1=O)S(=O)(=O)c1ccccc1 | 9.1* | -15 | -4 | -11 | 1 | -1
O=C(O)c1c[nH]c2ccc(F)cc2c1=O | 6.8* | 4 | 0 | -2 | -10 | 2
C/C(=N\NC(=O)c1ccccn1)C12CC3CC(CC(C3)C1)C2 | 6.6* | -25 | 1 | 0 | -7 | -5
CCC(C)(C)n1nnnc1CN(Cc1cc2cc(OC)c(OC)cc2[nH]c1=O)C1CCCC1 | 7.2* | -6 | -2 | -2 | 4 | 2
CCC(C)Sc1nc2c(cnn2-c2ccc(C)cc2)c(=O)[nH]1 (centres undefined) | 9.6* | 4 | -1 | -9 | -27 | 8
COc1cc([N+](=O)[O-])ccc1NC(=O)c1cccc(NC(=O)C(C)C)c1 | 7.8* | 4 | 0 | -3 | -6 | -3
CC(C)(C)C1CCCCC1NC(=O)c1ccncc1 (centres undefined) | -2 | -4 | -2 | -8 | -1 | x
CCCN1Cc2cccc(C(=O)Nc3ccc(CC)cc3)c2C1=O | 7.1* | 8 | 2 | 5 | -1 | 0
COc1ccccc1CCC(=O)Nc1nccs1 | -3 | -1 | -2 | -2 | 1 | x
O=C1NC[C@H](c2ccccc2)N(CCC23CC4CC(CC(C4)C2)C3)C1=O | -4 | -1 | -5 | -6 | 0 | x
CCn1c(=O)c2cc(C(=O)N(C)c3ccc(OC)cc3OC)sc2c2ccccc21 | 6.7* | 8 | 5 | -1 | -3 | -6
COc1ccc(OCc2cc(C(=O)N(Cc3nccn3C)C(C)C)no2)c2ccccc12 | 12* | 2 | -4 | -5 | 5 | -6
Cc1ccc(C)c(N)c1 | -4 | -7 | -1 | -5 | 5 | x
COCCNC(=S)NN(c1ccccc1)c1ccccc1 | 9.0* | 10 | -1 | -5 | -7 | -4
CCOC(=O)c1ccc(S(=O)(=O)N2CC(=O)Nc3ccccc32)cc1 | -6 | -9 | 4 | -1 | -23 | x
O=C(NCCOc1ccccc1F)C1CC(=O)N(c2ccc3c(c2)OCCO3)C1 (centres undefined) | -2 | -2 | 5 | -2 | -2 | x
Fc1ccccc1N1CCN(c2ncnc3nc[nH]c23)CC1 | 11* | -2 | 0 | -3 | 7 | 0
CCOc1nc2cnccc2n(CC(=O)Nc2ccccc2C(=O)OC)c1=O | 14* | 5 | 0 | -7 | -3 | 1
Cc1cccc(C)c1OCc1cn(CC(=O)c2ccc(O)cc2)nn1 | x | -7 | x | x | x | x
SMILES | MIN6 prolif-1 | NRP1-CendR mod | A3A deaminase | APOBEC3G inh | VLA-4 inh | MIN6 prolif-2
CCOC(=O)N1C(=O)[C@](CC)(c2ccccc2)N1C(=O)OCC | 12* | 14 | -1 | -14 | 10 | -5
CC(C)c1ccccc1N=C1SCCCN1C(=O)c1cccc(N2C(=O)CCC2=O)c1 | -6 | -2 | 0 | 2 | 2 | x
N#Cc1nc(-c2ccco2)oc1NCc1ccccc1Cl | 4.6* | 5 | -4 | -3 | 3 | 3
CCCC(=O)N(CCN(C(=O)CCC)c1ccccc1)c1ccccc1 | 8.8* | -5 | -3 | -8 | 3 | -3
Cc1ccccc1NC(=O)CSc1nnc(C)c2ccccc12 | 5.8* | 8 | -1 | -7 | 9 | 4
CC(C)(C)NC(=O)N1CCN(c2ncccc2C(F)(F)F)CC1 | 0 | -4 | 2 | -2 | 10 | x
O=C(CSc1nc2ncc(Br)cc2[nH]1)c1cccc([N+](=O)[O-])c1 | 0 | 3 | 0 | -4 | -2 | x
O=C(c1cc(-c2ccccc2)nc2ccccc12)N1CCN(C2CCS(=O)(=O)C2)CC1 (centres undefined) | 0 | 5 | -6 | -7 | 6 | x
COc1ccc(C2CC(c3cccc(OC)c3)n3nc(N)nc3N2)cc1 (centres undefined) | 9.1* | 4 | 4 | -1 | -5 | 2
COc1ccc2[nH]c(=O)c(CN(C(=O)c3ccncc3)C(C)(C)C)cc2c1 | 13* | 18 | 4 | 1 | -16 | 1
[O-]/[N+](=C/c1ccccc1)c1ccccc1 | -1 | 1 | -4 | -8 | 17 | x
Cc1ccc(S(=O)(=O)Nc2ccc(Nc3ccccc3)cc2)cc1 | -5 | -14 | 0 | -3 | -5 | x
Cc1nn(-c2ccccc2)nc1CNC(=O)C1CC1 | -4 | -7 | -2 | -5 | 4 | x
CCOc1ccc(NC(=O)CN(C)C(=O)c2cc(S(=O)(=O)N3CCCCC3)ccc2C)cc1OCC | 12* | 2 | -3 | -12 | 2 | 5
c1csc(Cc2nn3c(-c4ccncc4)nnc3s2)c1 | 7.3* | 2 | 3 | 0 | 3 | 4
COc1ccc(CCNC(=O)CN2c3cccc4cccc(c34)S2(=O)=O)cc1 | 13* | 12 | 1 | -3 | x | 5
CC(C)n1ncc2c(C(=O)NCc3cccnc3)cc(C3CC3)nc21 | 11* | 0 | -2 | -7 | x | -2
CCOc1ccc(C(=O)Nc2ccc3c(c2)OCO3)cc1OCC | 5.5* | 1 | -3 | 25 | -19 | 3
CC(Oc1ccccc1)C(=O)N=C1SC2CS(=O)(=O)CC2N1c1cccc(F)c1 (centres undefined) | -2 | 3 | -5 | -5 | 9 | x

From PubChem BioAssay
